Data as given in PubChem BioAssay AID493194 (Broad Institute, 2011).
Measured potencies and affinities stand elsewhere. Inconclusive results are not listed. Active and inactive are the calls of the source.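 Rule for the calls: active = a valid curve of falling signal whose half-effect concentration is at most ten times the top tested dose; inconclusive = flat curve at 30 to 70% inhibition, or poor fit; inactive = signal rise, flat within 30%, or potency beyond limit.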

Molecular target: Scavenger receptor class B member 1 (Mus musculus) (UniProt Q61009)
Sequence (Q61009 whole entry, looked up): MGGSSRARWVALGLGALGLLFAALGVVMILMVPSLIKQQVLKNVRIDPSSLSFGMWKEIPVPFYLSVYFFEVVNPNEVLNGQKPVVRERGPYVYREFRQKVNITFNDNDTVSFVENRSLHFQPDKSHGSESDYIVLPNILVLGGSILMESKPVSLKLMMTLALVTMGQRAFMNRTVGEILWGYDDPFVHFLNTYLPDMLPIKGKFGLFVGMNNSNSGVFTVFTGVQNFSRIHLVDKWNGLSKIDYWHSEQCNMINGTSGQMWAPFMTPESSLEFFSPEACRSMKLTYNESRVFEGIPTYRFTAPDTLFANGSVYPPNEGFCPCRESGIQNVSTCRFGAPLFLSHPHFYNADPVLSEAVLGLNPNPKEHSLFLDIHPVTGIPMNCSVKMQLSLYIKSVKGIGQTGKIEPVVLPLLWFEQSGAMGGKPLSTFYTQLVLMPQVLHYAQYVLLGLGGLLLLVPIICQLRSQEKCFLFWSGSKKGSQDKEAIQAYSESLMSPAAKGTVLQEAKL
Assay: inhibitors of SR-BI mediated HDL lipid uptake, dose response, ldlA[mSR-BI] cells, fluorescence, cherry pick (AID 493194);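 note: CHO cells lacking LDL receptor and overexpressing mouse SR-BI; cellular uptake of fluorescently labeled HDL measured as cell fluorescence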

| Structure (SMILES) | outcome |
| --- | --- |
| COc1cc2c(C#CCCCO)c(-c3ccsc3)oc(=O)c2cc1OC | inactive |
| CCOC(=O)C1CCN(C(=O)Cn2nc(C)n3nc(-c4ccc(OC)cc4)cc3c2=O)CC1 | inactive |
| O=C1C2CCCN2C(=O)N1CCCN1CCN(c2ccc([N+](=O)[O-])cc2)CC1 (configuration not stated) | inactive |
| Oc1ccc(/C=C/c2nc(-c3ccccc3O)n(-c3ccccc3)n2)cc1 | inactive |
| Cc1c(C(=O)OCC2CCCO2)[nH]c2c1C(=O)CC(c1ccco1)C2 (configuration not stated) | inactive |
| O=C(NCCn1cc(SCc2ccccc2)c2ccccc21)c1c(F)cccc1F | inactive |
| COc1ccc2c(c1)CC(C1(O)C(=O)N(C)c3ccccc31)C2=O (configuration not stated) | inactive |
| COc1cc(/C=C/C(=O)OCC(=O)c2ccc[nH]2)cc(OC)c1OC | inactive |
| Cc1cc2oc(=O)cc(-c3ccccc3)c2c(C)c1-c1ccc(C(F)(F)F)cc1 | inactive |
| CC1Cc2ccccc2N1C(=O)Cn1nnc(-c2ccccc2NC(=O)C2CCC2)n1 (configuration not stated) | inactive |
| Cc1c(C(=O)Nc2cccc(Cl)c2)c2ccccn2c1CCc1ccncc1 | inactive |
| COc1ccc(CN2CCN(C(=O)c3ccc(S(=O)(=O)NCc4ccco4)cc3)CC2)cc1 | inactive |
| CCC1CCCCN1C(=O)CSc1nnc(-c2ccco2)o1 (configuration not stated) | inactive |
| CCCOC1CCCN(C(=O)c2cc(COc3cncc(Cl)c3)on2)C1 (configuration not stated) | inactive |
| COc1ccc(N(CC(=O)NC2CCCC2)C(=O)Cn2nnc(-c3ccc(OC)c(OC)c3)n2)cc1 | inactive |
| N#Cc1ccc(C(=O)N2CCC3CC2c2cc(-c4ccc(F)cc4)ccc23)cc1 (configuration not stated) | inactive |
| O=C(CN1CCN(c2ncc(C(F)(F)F)cc2Cl)CC1)NCCNc1ncc(C(F)(F)F)cc1Cl | inactive |
